# Source: PubChem BioAssay (several laboratories)
# Hsp90 inh = displaces geldanamycin probe from tumor Hsp90. NCI-N417 lysate Hsp90, Cy3B-geldanamycin FP displacement. inhibition, % at 30 µM. 0.35% of 64,000 active. AID 429;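 active = inhibition above 50%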;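 note: 0% = tracer plus lysate wells and 100% = tracer alone without lysate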
# MMP13 inh = inhibitors of human MMP13 | MMP-13 fTHP FRET cleavage, Mca fluorescence | 0.07% of 65,000 active | inhibition, % at 4 µM;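 active = inhibition above the mean of compound-free control plate wells plus 3 SD, cut at about 14% in these data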;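 note: 0% = DMSO wells and 100% = wells with reference MMP-13 inhibitor after basal subtraction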
# MKP-1 inh = blocks human MKP-1 phosphatase activity | recombinant MKP-1, OMFP hydrolysis fluorescence | 0.15% of 65,000 active | inhibition, %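 (compounds tested at a single concentration somewhere between 10 and 100 µM)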;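 active = inhibition above about 50%, limit read from the data; inconclusive = inhibition over screen mean plus 3 SD, below that limit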;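 note: 0% = DMSO max control wells and 100% = wells with enzyme stopped by NaOH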
# M1 antag = antagonists of rat M1 muscarinic receptor; P08482; CHO-M1 cells, Fluo-4 calcium, ACh EC80 antagonist mode; hits give low values; B-score at 10 µM; 3.4% of 64,000 active; AID 628;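 active = calcium fluorescence response, raw or row-and-column corrected B-score, differing from the plate sample mean either way at a set confidence level, mostly lower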
# Target sequence (P08482 whole entry, looked up): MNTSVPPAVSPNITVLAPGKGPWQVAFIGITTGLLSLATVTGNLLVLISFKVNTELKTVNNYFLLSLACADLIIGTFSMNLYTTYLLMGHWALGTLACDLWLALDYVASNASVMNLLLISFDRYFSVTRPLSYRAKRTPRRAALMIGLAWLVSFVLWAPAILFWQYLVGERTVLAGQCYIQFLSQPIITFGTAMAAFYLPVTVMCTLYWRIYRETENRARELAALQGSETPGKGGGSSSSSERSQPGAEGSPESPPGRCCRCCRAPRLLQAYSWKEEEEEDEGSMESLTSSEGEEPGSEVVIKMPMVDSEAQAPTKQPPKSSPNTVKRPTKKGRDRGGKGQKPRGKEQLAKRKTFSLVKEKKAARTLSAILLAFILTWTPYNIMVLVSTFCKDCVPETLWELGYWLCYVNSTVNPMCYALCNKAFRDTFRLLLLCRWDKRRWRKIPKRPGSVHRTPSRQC
# Cdc25B inh = human M-phase inducer phosphatase 2 inhibition; P30305; recombinant Cdc25B, OMFP fluorescence Ex485/Em525; inhibition, %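 (compounds tested at 10 µM final in the well)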; 0.1% of 65,000 active; AID 368; in the data active = inhibition above about 50%
# M1 agonist = M1 muscarinic receptor agonism; CHO-M1 cells, Fluo-4 calcium fluorescence, agonist mode; hits give high values; B-score at 10 µM; 3% of 64,000 active; AID 626;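 active = fluorescence rise, raw or as B-score row- and column-corrected plate score, outside the 99.7% band of its plate's samples, either direction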
# Numbers without * were called inactive; ? = inconclusive; / = no result shown. Most compounds without a hit are left out; they make up all but 6.1% or so of the library.
SMILES,Hsp90 inh,MMP13 inh,MKP-1 inh,M1 antag,Cdc25B inh,M1 agonist
CCOC(=O)CCc1c(C)nc2c(c(C)nn2C(C)(C)C)c1C,-3,6,0,2.6*,-6,0.45
CC(=O)N(Cc1ccco1)C1(C(=O)NC2CCCCC2)CCCCC1,/,10,3,2.1*,0,0
CN1C(=O)c2cccc(NC(=O)C3CCCCC3)c2C1=O,-4,-28,-2,-0.54,2,0.23
OC(CCCCN1CCCCC1)c1ccccc1 (configuration not stated),0,6,15,0.086,4,0.2
CCCOc1cccc(C(=O)Nc2cccc(NC(=O)c3ccco3)c2)c1,-7,-15,-1,-0.26,-4,6*
Cc1cc(C)nc(SCCC(=O)N(C)C)n1,0,0,3,0.094,-12,0.00077
O=S(=O)(NC1CCCC1)c1cccc(S(=O)(=O)N2CCC(n3nnc4ccccc43)CC2)c1,-4,1,-12,-0.17,-5,1.2
Oc1ccc(N=Cc2ccc(O)c(O)c2)cc1,93*,2,-2,0.21,5,-0.47
CCOc1cc2[nH]c(=O)n(CC3CCC(C(=O)NC(C)CC)CC3)c(=O)c2cc1OCC (configuration not stated),-1,-7,?,1.1*,-9,0.46
O=C(CC1(O)C(=O)N(C/C=C/c2ccccc2)c2ccccc21)c1ccccn1 (configuration not stated),-8,5,-6,1.9*,-8,0.52
COc1ccc(NC(=O)c2cccs2)cc1OC,1,3,9,-0.39,-22,-0.66
CC(OC(=O)c1ccc2ccccc2n1)C(=O)Nc1ccc(N2CCOCC2)cc1 (configuration not stated),-2,-4,31,1.1,-8,-0.54
CCC1Oc2ccc(C)cc2N(CC(=O)N(Cc2cccnc2)Cc2ccc(C)o2)C1=O (configuration not stated),-6,-8,-4,-1.5,-15,4.4*
CCOC(=O)NC(=O)COC(=O)Cc1cc(OC)c(OC)c(OC)c1,-2,1,30,1.1,-7,0.38
CC(=O)Oc1cccc2c1C(=O)c1c(OC(C)=O)cc(C(=O)O)cc1C2=O,102*,6,-5,0.77,-19,-0.16
CCc1nc2c(n1O)CCc1nonc1-2,-3,3,21,/,3,/
CCC(C)NCCNc1cc(OC)cc2cccnc12 (configuration not stated),127*,/,/,/,/,/
Cc1cc(-c2ccccc2)nc2cc(C(=O)NCCCn3ccnc3)nn12,-3,-6,5,-0.89,-1,0.62
COC(=O)c1cc(=O)n(Cc2ccc3c(c2)OCO3)c(=Nc2ccccc2)s1,0,-4,-9,0.044,-10,-0.99
Cc1ccc(-n2nnnc2SCC(=O)c2cc(C)n(-c3cc(C)on3)c2C)cc1,-4,2,11,0.82*,-10,0.97
Cc1ccc2c(c1)C(N1CCCC1=O)CC(c1ccco1)N2 (configuration not stated),-5,-5,-2,-0.02,8,2.6*
Cc1ccc2c(CSc3nc4ccccc4c(=O)n3CCCO)cc(=O)oc2c1,-2,8,38,-0.19,-6,10*
CCOC(=O)C1CCN(CC(=O)Nc2c(C(=O)OC)[nH]c3ccc(Cl)cc23)CC1,-8,-22,0,-0.2,1,0.37
NC(=O)NC(Cc1ccccc1)c1ccccc1 (configuration not stated),-1,4,8,-0.24,1,2.3*
CCN(CC)C(=O)c1sc2nc(-c3cccs3)cc(-c3cccs3)c2c1N,-3,-58,-17,-0.18,-1,15*
O=C(CSc1nc2c(cnn2-c2ccccc2)c(=O)[nH]1)c1ccc(Cl)cc1,4,-2,56*,0.045,35,-1.7
CC(=O)Oc1cc2c(C(=O)NCc3ccncc3)c(C)oc2c2ccccc12,2,1,8,2*,-8,6.1*
CCn1c(SCC(=O)N2CCCc3ccccc32)nc2c(c1=O)SC(C)C2 (configuration not stated),-3,-3,5,3.3*,-13,0.44
COCCn1c(N)c(C(=O)OCc2ccccc2)c2nc3ccccc3nc21,-2,-279,-9,-0.49,6,0.73
N[C@@H](CS(=O)O)C(=O)O,-1,/,/,/,/,/
